According to PubChem BioAssay AID1159580 (chemical genetic matrix, 2015):
The campaign covered roughly 5,500 compounds. About 2,000 (36%) were called active. Another 18% or so got no clear call; they are omitted. No stated cut-off is given here; in the data, active means normalized growth mostly below about 0.91 (no sharp cut-off); inconclusive means no clear call, values can overlap the other calls; inactive means mostly above about 0.92. The list shows a part of the results.

Test: chemical genetic growth profiling, strain panel (AID 1159580);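 further: tested at 20 µM; growth read once vehicle control cultures reached saturation at 30 °C; 1 = growth at the plate median or of vehicle wells; lower values mean less growth of the strain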
Details: S. cerevisiae deletion strains, growth OD

Measured: normalized growth

CN1C[C@H](CNC(=O)OCc2ccccc2)C[C@@H]2c3cccc4c3c(cn4C)C[C@H]21
inactive: locus YAL013W, strain DEP1, active compounds read low 0.987 | locus YAL040C, strain CLN3, active compounds read low 0.985 | locus YCL061C, strain MRC1 (second series), active compounds read low 0.998 | locus YDR150W, strain NUM1, active compounds read low 0.994 | locus YDR363W, strain ESC2, active compounds read low 1.01 | locus YER002W, strain NOP16, active compounds read low 1.04 | locus YJR075W, strain HOC1, active compounds read low 0.969 | locus YNL153C, strain GIM3, active compounds read low 0.904 | locus YNL175C, strain NOP13, active compounds read low 1.01 | locus YNL197C, strain WHI3, active compounds read low 0.994 | locus YNL224C, strain SQS1, active compounds read low 1.04 | locus YOR083W, strain WHI5 (second series), active compounds read low 0.969 | locus YPL055C, strain LGE1, active compounds read low 1.02
